Laboratory results as given in PubChem BioAssay.
Unmarked numbers belong to inactive results. For some of these results: Measured potencies and affinities stand elsewhere. Activity calls are given as the source filed them. Unless noted, how the calls were made is not given here.

Columns and labels:
[1] = antimalarial activity against Dd2 strain (AID 2302;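 active means growth inhibition above 50% at the single 2 µM test dose, taken to imply half-maximal potency below 2 µM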;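 further: 0% = DMSO untreated growth and 100% = chloroquine plus artemisinin killed control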); conditions: P. falciparum Dd2 in RBCs, LDH growth readout, 72 h; at 2 µM; active compounds read high
[2] = human hepatoma cell viability loss – ATP luminescence, cytotoxicity control for P. falciparum antimalarial project, primary screen (AID 2303;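 active means inhibition above 50%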;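 further: 0% = DMSO wells and 100% = digitonin-killed cells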); conditions: HepG2 viability, 24-48 h, at 10 µM, active compounds read high
[3] = biological target: L-lactate dehydrogenase (Plasmodium falciparum (isolate CDC / Honduras)) (UniProt Q27743); test: PfLDH activity inhibition – cell lysate, 3D7 strain, counter-screen for P. falciparum growth inhibition project (AID 2304);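 further: 0% = vehicle and 100% = reference inhibitor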; conditions: P. falciparum 3D7 crude extract, LDH APAD/NBT absorbance; at 2 µM; active compounds read high
[4] = inhibition of 3D7 malaria parasite growth – strain 3D7 (AID 2306);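 further: 0% = DMSO wells and 100% = chloroquine plus artemisinin control wells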; conditions: P. falciparum 3D7 erythrocytic growth, LDH absorbance, 72 h; at 2 µM; active compounds read high
[5] = biological target: Calcium-dependent protein kinase 1 (Plasmodium falciparum (isolate 3D7)) (UniProt P62344); test: PfCDPK1 kinase inhibitors, biochemical, TCAMS library (AID 1159585; cut-off not given, nearly all actives have IC50 up to about 0.98 µM;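 further: inhibitors leave more ATP so luminescence rises with inhibition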); conditions: recombinant PfCDPK1, Kinase-Glo ATP depletion luminescence
[6] = biological target: Plasmodium falciparum protein kinase 6 (PK6, PF3D7_1337100) (UniProt Q8IDW1); test: PfPK6 kinase inhibitors, biochemical, TCAMS library (AID 1159586); conditions: recombinant PfPK6, Kinase-Glo ATP depletion luminescence
[7] = biological target: Protein kinase 7 (PK7), Plasmodium falciparum 3D7 (PF3D7_0213400) (UniProt Q7YTF7); test: inhibition of Plasmodium PK7 catalytic activity – biochemical, TCAMS antimalarial set, Kinase-Glo luminescence (AID 1159587); conditions: recombinant PfPK7, Kinase-Glo ATP depletion luminescence
[8] = biological target: Calcium-dependent protein kinase 4 (Plasmodium falciparum (isolate 3D7)) (UniProt Q8IBS5); test: PfCDPK4 kinase inhibitors, biochemical, TCAMS library (AID 1159588; cut-off not given, nearly all actives have IC50 up to about 0.91 µM); conditions: recombinant PfCDPK4, Kinase-Glo ATP depletion luminescence
Calcium-dependent protein kinase 4 (Plasmodium falciparum (isolate 3D7)), sequence (Q8IBS5 whole entry, looked up): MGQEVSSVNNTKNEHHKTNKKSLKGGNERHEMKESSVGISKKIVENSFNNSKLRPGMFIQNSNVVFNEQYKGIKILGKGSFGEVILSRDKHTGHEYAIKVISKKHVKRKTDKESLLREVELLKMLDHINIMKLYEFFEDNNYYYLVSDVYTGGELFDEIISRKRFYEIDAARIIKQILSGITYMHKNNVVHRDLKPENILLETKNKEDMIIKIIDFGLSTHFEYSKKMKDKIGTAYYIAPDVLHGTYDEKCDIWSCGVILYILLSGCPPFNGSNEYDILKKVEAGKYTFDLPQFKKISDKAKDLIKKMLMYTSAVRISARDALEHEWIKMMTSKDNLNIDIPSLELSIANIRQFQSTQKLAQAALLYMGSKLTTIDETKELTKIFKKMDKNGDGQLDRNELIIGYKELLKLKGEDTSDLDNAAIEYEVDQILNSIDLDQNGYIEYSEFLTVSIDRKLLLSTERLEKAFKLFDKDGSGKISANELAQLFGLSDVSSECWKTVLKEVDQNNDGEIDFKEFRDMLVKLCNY

Protein kinase 7 (PK7), Plasmodium falciparum 3D7 (PF3D7_0213400), sequence (Q7YTF7 1-343): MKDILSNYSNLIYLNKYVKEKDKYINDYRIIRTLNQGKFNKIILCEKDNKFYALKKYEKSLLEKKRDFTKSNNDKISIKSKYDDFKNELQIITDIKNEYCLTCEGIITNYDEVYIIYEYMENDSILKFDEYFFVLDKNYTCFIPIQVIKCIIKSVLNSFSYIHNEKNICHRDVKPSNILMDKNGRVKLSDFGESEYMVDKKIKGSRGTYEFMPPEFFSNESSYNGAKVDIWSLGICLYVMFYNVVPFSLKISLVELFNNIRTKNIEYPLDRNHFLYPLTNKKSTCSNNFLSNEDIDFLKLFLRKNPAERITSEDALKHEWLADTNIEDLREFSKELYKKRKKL
L-lactate dehydrogenase (Plasmodium falciparum (isolate CDC / Honduras)), sequence (Q27743 whole entry, looked up): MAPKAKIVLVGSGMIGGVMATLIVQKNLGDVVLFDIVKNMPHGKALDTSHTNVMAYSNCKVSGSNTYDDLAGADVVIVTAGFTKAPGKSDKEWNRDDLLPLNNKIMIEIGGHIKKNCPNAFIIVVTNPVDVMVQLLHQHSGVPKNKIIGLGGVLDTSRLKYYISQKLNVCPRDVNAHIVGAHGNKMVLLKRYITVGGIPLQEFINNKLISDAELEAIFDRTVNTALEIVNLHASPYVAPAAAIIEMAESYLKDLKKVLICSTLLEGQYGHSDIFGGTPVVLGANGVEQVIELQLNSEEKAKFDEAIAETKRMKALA
Plasmodium falciparum protein kinase 6 (PK6, PF3D7_1337100), sequence (Q8IDW1 1-305): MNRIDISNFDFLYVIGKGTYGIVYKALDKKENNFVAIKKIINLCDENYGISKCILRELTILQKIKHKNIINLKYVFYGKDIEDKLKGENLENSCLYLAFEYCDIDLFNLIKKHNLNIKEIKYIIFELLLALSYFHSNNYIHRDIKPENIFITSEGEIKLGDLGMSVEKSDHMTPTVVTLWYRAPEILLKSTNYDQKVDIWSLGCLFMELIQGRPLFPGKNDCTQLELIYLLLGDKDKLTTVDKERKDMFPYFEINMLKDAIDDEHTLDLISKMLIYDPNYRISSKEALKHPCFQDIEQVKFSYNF
Calcium-dependent protein kinase 1 (Plasmodium falciparum (isolate 3D7)), sequence (P62344 whole entry, looked up): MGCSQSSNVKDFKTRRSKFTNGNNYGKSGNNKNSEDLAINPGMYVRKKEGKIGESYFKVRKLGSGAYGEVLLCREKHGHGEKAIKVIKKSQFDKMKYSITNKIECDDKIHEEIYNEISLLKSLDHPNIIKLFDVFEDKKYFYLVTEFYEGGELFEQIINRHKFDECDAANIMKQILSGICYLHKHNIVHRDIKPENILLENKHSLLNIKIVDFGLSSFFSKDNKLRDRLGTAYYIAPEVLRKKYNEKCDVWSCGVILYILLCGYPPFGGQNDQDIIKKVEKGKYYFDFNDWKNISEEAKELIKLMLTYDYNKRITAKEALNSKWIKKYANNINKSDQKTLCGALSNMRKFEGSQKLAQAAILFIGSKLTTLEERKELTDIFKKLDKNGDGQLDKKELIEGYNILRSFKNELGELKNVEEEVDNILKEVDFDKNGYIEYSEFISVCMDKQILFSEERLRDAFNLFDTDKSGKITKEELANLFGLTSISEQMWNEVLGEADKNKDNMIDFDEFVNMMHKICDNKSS

| SMILES | growth inhibition [1] | inhibition [2] | inhibition [3] | growth inhibition [4] | outcome [5] | outcome [6] | outcome [7] | outcome [8] |
| --- | --- | --- | --- | --- | --- | --- | --- | --- |
| Cc1cc(NC(=O)Nc2cccc(C#N)c2)c2ccccc2n1 | 82% (active) | 17% | -1% | 100% (active) | inactive | inactive | inactive | inactive |
| O=C(Nc1cc(Cl)cc(Cl)c1)Nc1ccnc2ccccc12 | 65% (active) | 15% | -2% | 96% (active) | inactive | inactive | inactive | inactive |
| Cc1ccc(NC(=O)c2cccc(CN3CCCN(Cc4cccc(O)c4)CC3)c2)cc1F | 45% | 20% | -5% | 99% (active) | inactive | inactive | inactive | inactive |
| COc1ccc(CNC2Cc3ccccc3C2)cc1-c1ccc(S(=O)(=O)NCc2cccnc2)s1 | 18% | 49% | 3% | 91% (active) | inactive | inactive | inactive | inactive |
| Cc1cc(NN=Cc2cccc([N+](=O)[O-])c2)c2ccc(F)cc2n1 | 98% (active) | -18% | -8% | 101% (active) | inactive | inactive | inactive | inactive |
| C=CCNC(=O)CCCN=C(N)N | 12% | -9% | -1% | 98% (active) | inactive | inactive | inactive | inactive |
| CC(=O)Nc1ccc(CN2CCC(NC(=O)c3ccc(-c4cccc(OC(C)C)c4)s3)CC2)cc1 | 13% | 14% | -5% | 89% (active) | inactive | inactive | inactive | inactive |
| CN(Cc1ccccc1)C(=O)CCNS(=O)(=O)c1cc(Br)cnc1N | 61% (active) | -5% | 4% | 91% (active) | inactive | inactive | inactive | inactive |
| O=S(=O)(NCCN1CCCC1)c1ccc(-c2cccc(CNCc3ccccc3)c2)s1 | 43% | 44% | 0% | 94% (active) | inactive | inactive | inactive | inactive |
| Cc1nc(N=C(N)N)nc2cc3c(cc12)CCC3 | 58% (active) | 17% | 5% | 90% (active) | inactive | inactive | inactive | inactive |
| CN1CCN(Cc2ccc(-c3ccc4c(Nc5ccc(Oc6ccccc6)cc5)ccnc4c3)o2)CC1 | 99% (active) | 23% | 0% | 99% (active) | inactive | inactive | inactive | inactive |
| N#Cc1ccc(-c2ccc(C(=O)NCCCCN3CCC(c4ccncc4)CC3)cc2)cc1 | 16% | 34% | -3% | 94% (active) | inactive | inactive | inactive | inactive |
| Cc1ccnc(Nc2nc(-c3ccccn3)cs2)c1 | 87% (active) | 45% | -4% | 100% (active) | inactive | inactive | inactive | inactive |
| CCCC1CCNC(C(O)c2ccnc3ccc(OC)cc23)C1 (stereo not drawn) | 78% (active) | -15% | -3% | 98% (active) | inactive | inactive | inactive | inactive |
| COc1ccc2nccc(NN=Cc3cccc(C)n3)c2c1 | 99% (active) | 16% | 3% | 100% (active) | inactive | inactive | inactive | inactive |
| Cc1[nH]c(C)c(-c2ccc(CCc3ccc(F)cc3F)cc2)c(=O)c1Br | 98% (active) | -5% | -3% | 97% (active) | inactive | inactive | inactive | inactive |
| Fc1cccc(COc2ccc(Nc3ncnc4sc(C#CCNC5CCCC5)cc34)cc2Cl)c1 | 78% (active) | 3% | 3% | 100% (active) | inactive | inactive | inactive | inactive |
| COc1ccc2nccc([C@@H](O)CN3CCC(NCCOc4cc(C(F)(F)F)ccc4F)CC3)c2c1 | 83% (active) | 13% | 2% | 100% (active) | inactive | inactive | inactive | inactive |
| Cc1cc(N2Cc3ccccc3C2)nc(Nc2cccc(C#N)c2)n1 | 97% (active) | 6% | -2% | 100% (active) | inactive | inactive | inactive | inactive |
| CC(C)CCCC(C)(C)NC[C@@H](O)[C@H](Cc1ccccc1)NC(=O)c1cccc(OCC2CC2)c1 | 91% (active) | 99% (active) | 3% | 96% (active) | inactive | inactive | inactive | inactive |
| COc1cc2nc(NCCC(C)C)n3nc(-c4ccccc4)nc3c2cc1OC | 97% (active) | -7% | 4% | 94% (active) | inactive | inactive | inactive | inactive |

| SMILES | growth inhibition [1] | inhibition [2] | inhibition [3] | growth inhibition [4] | outcome [5] | outcome [6] | outcome [7] | outcome [8] |
| --- | --- | --- | --- | --- | --- | --- | --- | --- |
| O=[N+]([O-])c1cc(/C=N/Nc2nc3ccccc3[nH]2)ccc1O | 14% | -7% | -5% | 98% (active) | inactive | inactive | inactive | inactive |
| NCCCNc1nc(Nc2ccc(C(F)(F)F)cc2F)c2c(=O)[nH]ccc2n1 | 15% | 23% | -1% | 95% (active) | inactive | inactive | inactive | inactive |
| c1ccc(Oc2ccc(Nc3ccnc(Nc4cccc(CNCCCN5CCOCC5)c4)n3)cc2)cc1 | 50% (active) | -1% | -1% | 100% (active) | inactive | inactive | inactive | inactive |
| CC(C)(C)c1cc(CN2CCN(Cc3ccccc3)CC2)cc(C(C)(C)C)c1O | 0% | 9% | 0% | 97% (active) | inactive | inactive | inactive | inactive |
| Cn1nc(-c2cccc(CNC3CCc4ccccc43)c2)c2cnc(NC3CCCC3)nc21 (stereo not drawn) | 23% | 14% | -1% | 100% (active) | inactive | inactive | inactive | inactive |
| CN(C)c1ccc(-c2nnc(Sc3ccc(C#N)c([N+](=O)[O-])c3)n2Cc2ccco2)cc1 | 79% (active) | 3% | 3% | 95% (active) | inactive | inactive | inactive | inactive |
| CCCCCCN(CCCCCC)CC(O)c1c(OC)ccc2ccccc12 (stereo not drawn) | 100% (active) | 18% | -1% | 101% (active) | inactive | inactive | inactive | inactive |
| CN1CCC(C(=O)N(Cc2ccc(-c3ccc(CNCCc4ccc(S(C)(=O)=O)cc4)cn3)cc2)C2CCN(Cc3ccccc3)CC2)CC1 | 95% (active) | 11% | -5% | 102% (active) | inactive | inactive | inactive | inactive |
| C[C@@H]1CN(CCCn2c3ccccc3c3ccc(C(=O)CCCN(C)C)cc32)C[C@H](C)N1 | 6% | 26% | 3% | 100% (active) | inactive | inactive | inactive | inactive |
| COc1ccccc1-c1ccc(CNC(=O)C(CN2CCN(C)CC2)c2ccccc2)cc1 (stereo not drawn) | 4% | 3% | 2% | 90% (active) | inactive | inactive | inactive | inactive |
| CCOC(=O)Cc1nc(N)c(C(=O)OCC)[nH]1 | 24% | 2% | -1% | 94% (active) | inactive | inactive | inactive | inactive |
| CC1(C)N=C(N)N=C(N)N1c1cc(Cl)c(Cl)c(Cl)c1 | 31% | 68% (active) | -7% | 93% (active) | inactive | inactive | inactive | inactive |
| CCCC1N=C(N)N=C(N)N1c1ccc(Cl)cc1 (stereo not drawn) | -2% | 14% | 5% | 96% (active) | inactive | inactive | inactive | inactive |
| CCN1CCN(c2cc(C)c3cc(NC(=O)c4cccc(OC)c4)ccc3n2)CC1 | 15% | 5% | 3% | 99% (active) | inactive | inactive | inactive | inactive |
| CCOCn1c(-c2ccccc2)cc2c3c(N)nc(N)nc3ccc21 | 66% (active) | 62% (active) | -4% | 91% (active) | inactive | inactive | inactive | inactive |
| COc1ccc(CCN(C)CCCN2CCC(NC(=O)c3cccc4c(=O)c5ccccc5[nH]c34)CC2)cc1OC | 72% (active) | 19% | 2% | 99% (active) | inactive | inactive | inactive | inactive |
| COCCn1c(C)cc(C(=O)CN2C(=O)NC(C)(c3ccc(C(C)(C)C)cc3)C2=O)c1C (stereo not drawn) | 96% (active) | 7% | 1% | 97% (active) | inactive | inactive | inactive | inactive |
| CCN(CCCN1CCCCC1)c1cc(C)nc(Nc2ccc(Oc3ccccc3)cc2)n1 | 99% (active) | 50% (active) | -3% | 101% (active) | inactive | inactive | inactive | inactive |
| C(=N\Nc1nccc2sc(-c3cccnc3)cc12)/c1cccnc1 | 54% (active) | 5% | 5% | 98% (active) | inactive | inactive | inactive | inactive |
| COc1ccc(CCc2ccc(-c3c(C)[nH]c(C)c(Cl)c3=O)cc2)cc1OC | 97% (active) | -5% | -7% | 99% (active) | inactive | inactive | inactive | inactive |
